# PubChem BioAssay (NCATS)
# Experiment: Cell Proliferation Assay against the TMD8 Cell Line (AID 651645);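 also: cells exposed to compound for 48 h before reading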
# Conditions: TMD8 DLBCL cell line proliferation/viability; at 46.1 µM (top of the series) unless noted
# Source text: One class of targeted therapeutics showing early clinical success in killing of ABC DLBCL lines are small molecule inhibitors of the Bruton tyrosine kinase (BTK) 11.
# Prior to any combination assays, using an NCATS developed oncology compound library called the Mechanism of Interrogation Plate (MIPE), two well studied ABC DLBCL lines (TMD8 and HBL1) were screened using a cell viability assay (CellTiterGlo) and a 12-point titration series for each single agent. These initial experiments offered insight into the concentration range that offered the best coverage of activity and non-activity to assure relevant data is generated. In addition to the viability signature associated with this library, we examined the apoptotic response of each agent versus the TMD8 line as judged by caspase 3/7 activation. Activity was assayed at both 8 and 16 hour time-points to gain an appreciation of which agents induced an apoptotic response in a reasonable timeframe from a therapeutic exposure perspective. MIPE was also assayed for single agent viability in a human mesenchymal stem cell (hMSC) line as a surrogate of each library member's potential therapeutic index.
# A total of 500 log growing TMD8 cells are seeded per well in 5 uL of a RPMI with glutamine (or Glutamax), without phenol red plus 5% FBS and 1X Pen/Strep into 1536 -solid white high base tissue culture treated Greiner One Bio Plates (789173-F) using a multidrop combi dispenser and a small sterile cassette. Compounds and controls totaling 23nL per well (negative control DMSO and positive control 9.2 uM Bortezomib-final) are immediately added to the plates using a 1536 head pin tool from Kalypsys. The plates are then covered with stainless steel gasket lids from Kalypsys and incubated for 48 hours at 37C under 95% relative humidity with 5% CO2. After 48 hours, the plates are removed and allowed to reach room temperature before 3 uL of Cell Titer Glo reagent (Promega) is added using an Aurora Flying Reagent Dispenser Bioraptor. The plates are then spun at 1000 rpms to remove bubbles and incubated for 15 minutes at room temperature before read on a ViewLux using a luminescent filter with a 10 second exposure. The relative luciferase units are used to calculated percent activity using DMSO as 100% and Bortezomib as 0%.
row,Compound,viability (% of control)
1,Cc1cc([C@@H](C)Nc2ccccc2C(=O)O)c2nc(N3CCOCC3)cc(=O)n2c1,14.9%
2,CC(C)(C)OC(=O)CN(Cc1ccc(Cl)cc1)Cc1ccc([N+](=O)[O-])s1,7.07%
3,CC(C)(Sc1ccc(CCN(CCCCC2CCCCC2)C(=O)NC2CCCCC2)cc1)C(=O)O,92.1%
4,CN(C)c1ccc(Nc2nc(N)n(C(=O)c3c(F)cccc3F)n2)cc1,28.9%
5,CN([C@@H](Cc1ccc(OS(=O)(=O)c2cccc3cnccc23)cc1)C(=O)N1CCN(c2ccccc2)CC1)S(=O)(=O)c1cccc2cnccc12,72.1%
6,OC[C@H](Cc1ccccc1)Nc1nc(Oc2ccc3c(c2)CCC3)nc2c1ncn2Cc1ccc(-c2ccccc2)cc1,54.4%
7,CCOc1cc(C=C2C(=O)N(c3ccccc3)N=C2C)cc(Cl)c1OCC(=O)OC,81.8%
8,N#Cc1ccc(C(c2ccc(C#N)cc2)n2cncn2)cc1,71.5%
9,CCn1c(-c2nonc2N)nc2cnc(Oc3cccc(NC(=O)c4ccc(OCCN5CCOCC5)cc4)c3)cc21,19.6%
10,NC(=O)c1ccc(I)c([N+](=O)[O-])c1,92.9%
11,COc1ccc(CCN2CCN(CCCc3ccccc3)CC2)cc1OC,83.9%
12,CNC(=O)c1ccccc1Sc1ccc2c(/C=C/c3ccccn3)n[nH]c2c1,23.8%
13,CC(c1cc2ccccc2s1)N(O)C(N)=O (stereo not given),92.3% [at 92.2 µM]
14,O=C(O)[C@@H](c1ccc(OCc2ccc3ccccc3n2)cc1)C1CCCC1,94.6%
15,Cn1cnc2c(F)c(Nc3ccc(Br)cc3Cl)c(C(=O)NOCCO)cc21,79.9%
16,c1ccc(-c2nn3c(c2-c2ccnc4cc(OCCN5CCOCC5)ccc24)CCC3)nc1,41.4%
17,CC(C)OC(=O)C1=CN(C(=O)c2ccc(F)c(F)c2)CC(C)(C)c2c1[nH]c1ccccc21,9.41%
18,Nc1cccc(S(=O)(=O)N2CCCN(S(=O)(=O)c3ccc4c(c3)OCCO4)CC2)c1,46.2%
19,O=C(O)c1ccc(-c2c[nH]c3ccc(-c4ccccc4)cc23)cc1C1CCCC1,83.2%
20,Cc1cnc(Nc2ccc(OCCN3CCCC3)cc2)nc1Nc1cccc(S(=O)(=O)NC(C)(C)C)c1,90.7%

row,Compound,viability (% of control)
1,O=c1ncn2nc(Sc3ccc(F)cc3F)ccc2c1-c1c(Cl)cccc1Cl,65.5%
2,CNC(=O)c1ccc(C)c(-n2c(C)cc(OCc3ccc(F)cc3F)c(Br)c2=O)c1,53%
3,Cc1c(C)c2c(c(C)c1O)CCC(C)(COc1ccc(CC3SC(=O)NC3=O)cc1)O2 (stereo not given),71.7%
4,Cc1ccc(-n2nc(C(C)(C)C)cc2NC(=O)Nc2ccc(OCCN3CCOCC3)c3ccccc23)cc1,66.7%
5,COc1ccc(-c2ccc3c(N4CCOC[C@H]4C)nc(N4CCOC[C@H]4C)nc3n2)cc1CO,25%
6,CCCc1nn(C)c2c(=O)[nH]c(-c3cc(S(=O)(=O)N4CCN(C)CC4)ccc3OCC)nc12,102%
7,O=C(O)CCc1ccc(NCc2cccc(Oc3ccccc3)c2)cc1,107%
8,Cc1oncc1C(=O)Nc1ccc(C(F)(F)F)cc1,54%
9,CCN(c1ccccc1)c1cc(NC)[n+](C)c(C)n1,99.5%
10,CCCS(=O)(=O)Nc1ccc(F)c(C(=O)c2c[nH]c3ncc(Cl)cc23)c1F,68.5%
11,Cn1cc(-c2ccc3nnc(C(F)(F)c4ccc5ncccc5c4)n3n2)cn1,76.9%
12,CCc1cc(Nc2nccc(-c3c(-c4ccc(OC)c(C(=O)Nc5c(F)cccc5F)c4)nc4ccccn34)n2)c(OC)cc1N1CCC(N2CCN(S(C)(=O)=O)CC2)CC1,78.7%
13,C/C(=C\C(=O)Nc1ccccc1C(=O)O)c1ccc2ccccc2c1,53.7%
14,COCCNCCCn1c(C(=O)CF)c(-c2ccc(C)cc2)c2c(N)ncnc21,75.8%
15,O=S(=O)(N=Cc1c(O)ccc2ccccc12)c1cccs1,49.7%
16,C#Cc1cccc(Nc2ncnc3cc(OCCOC)c(OCCOC)cc23)c1,58%
17,COc1cccc2cc(-c3nc(C4CCC(C(=O)O)CC4)n4ncnc(N)c34)[nH]c12 (stereo not given),18.4%
18,COc1ccc2nc(S(=O)Cc3ncc(C)c(OC)c3C)[nH]c2c1 (stereo not given),52.2%
19,Cc1csc(NC(=O)c2sc3nc4c(c(C(F)(F)F)c3c2N)CCC4)n1,64.8%
20,O=C(OCC#CCSc1nnc(-c2ccc3ccccc3c2)o1)c1cc2ccccc2s1,90%
